Compounds without any hit were thinned out: in the full panel of roughly 79,000, 15% have a hit. Values without a mark were called inactive. Calls of active or inactive are those of the source. No stated cut-off is given here; in the data, active means growth inhibition above about 70%; inactive means the rest.
What was measured:
[1] = NCI Yeast Anticancer Drug Screen. Data for the rad50 strain (AID 155);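 further: 0% = growth of vehicle-only cultures of the same strain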; conditions: S. cerevisiae rad50 strain growth inhibition, hits give high values
Method in brief: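 A DNA repair-deficient yeast mutant serves as the test organism; compound-induced growth inhibition is calculated against vehicle-treated cells.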

[2] = NCI Yeast Anticancer Drug Screen. Data for the mec2-1 strain (AID 157); conditions: S. cerevisiae mec2-1 strain, hits give high values
Method in brief: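 Vehicle-treated cultures served as reference for growth inhibition of compound-exposed mec2-1 yeast.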

[3] = NCI Yeast Anticancer Drug Screen. Data for the sgs1 mgt1 strain (AID 161);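 further: 0% = growth of cultures given vehicle only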; conditions: S. cerevisiae sgs1 mgt1 strain, hits give high values
Method in brief: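 Genetically altered yeast, compound exposure, growth inhibition relative to vehicle.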

[4] = NCI Yeast Anticancer Drug Screen. Data for the cln2 rad14 strain (AID 165);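 further: 0% = growth equal to vehicle treated cultures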; conditions: S. cerevisiae cln2 rad14 strain, hits give high values
Method in brief: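 Each compound was tested on cln2 rad14 yeast. Inhibition of growth was calculated against vehicle-exposed controls.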

[5] = NCI Yeast Anticancer Drug Screen. Data for the bub3 strain (AID 167); conditions: S. cerevisiae bub3 mutant strain, hits give high values
Method in brief: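 Inhibition values come from growth of compound-treated mutant yeast normalised to vehicle-treated controls.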

[6] = NCI Yeast Anticancer Drug Screen. Data for the mlh1 rad18 strain (AID 175); conditions: S. cerevisiae mlh1 rad18 strain growth inhibition, hits give high values
Method in brief: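 Vehicle-treated cultures served as the reference for growth inhibition in a yeast strain carrying DNA damage repair alterations exposed to each compound.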

[7] = at 5.0 µM (retest, dose inferred, filed as 0.5)
[8] = at 50.0 µM (retest, dose inferred, filed as 5.0)

Compound	growth inhibition [1, 7]	growth inhibition [1, 8]	growth inhibition ([1]; at 50.0 µM)	growth inhibition [2, 7]	growth inhibition [2, 8]	growth inhibition ([2]; at 50.0 µM)	growth inhibition [3, 7]	growth inhibition [3, 8]	growth inhibition ([3]; at 50.0 µM)	growth inhibition [4, 7]	growth inhibition [4, 8]	growth inhibition ([4]; at 50.0 µM)	growth inhibition [5, 7]	growth inhibition [5, 8]	growth inhibition ([5]; at 50.0 µM)	growth inhibition [6, 7]	growth inhibition [6, 8]	growth inhibition ([6]; at 50.0 µM)
COC(=O)c1cc(=O)n(-c2ccccc2C(F)(F)F)c(SC)n1	24%	91% (active)	99.2% (active)	14%	92% (active)	99.5% (active)	43%	94% (active)	99.5% (active)	14%	87% (active)	96.8% (active)	7%	89% (active)	99.5% (active)	39%	95% (active)	99.5% (active)
O=C(O)c1c(Cl)c(Cl)c(Cl)c(Cl)c1-c1c2ccc(=O)cc-2oc2cc(O)ccc12	54%	97% (active)	86.7% (active)	45%	99% (active)	92% (active)	61%	99% (active)	90.5% (active)	57%	98% (active)	91.2% (active)	57%	99% (active)	90.1% (active)	67%	98% (active)	86.2% (active)
CN=C(NC1CCCCC1)c1ccc(NC(=O)c2ccc(C(=O)Nc3ccc(C(=NC)NC4CCCCC4)cc3)cc2)cc1	0%	81% (active)	69.5%	2%	59%	24%	6%	96% (active)	85.5% (active)	6%	65%	92% (active)	-1%	74% (active)	33.7%	-1%	99% (active)	94.8% (active)
O=C1OC(c2ccccc2)=N/C1=C\c1ccc(Oc2ccc(Cl)c(Cl)c2)cc1	8%	8%	69.4%	14%	14%	61.5%	0%	0%	74.8% (active)	-2%	-2%	46%	-1%	-1%	69.7%	-4%	-4%	52.4%
CC(SC1=CC(=O)c2c(Cl)ccc(O)c2C1=O)C(=O)O (configuration not stated)	10%	13%	5.7%	2%	16%	1.25%	22%	30%	-25.1%	-9%	7%	-47.5%	0%	17%	6%	3%	26%	8.35%
Cc1ccc(O)c(C(C)c2ccccc2)c1 (configuration not stated)	6%	97% (active)	99.2% (active)	-20%	99% (active)	99.6% (active)	-3%	97% (active)	98.8% (active)	-8%	96% (active)	98.8% (active)	21%	98% (active)	98.8% (active)	2%	98% (active)	99.1% (active)
O=CC(=C\c1ccco1)/C(C=O)=C\c1ccco1	11%	25%	18.1%	7%	44%	5.45%	11%	63%	13%	2%	15%	33.9%	-6%	33%	-23.6%	21%	86% (active)	71.9% (active)
CCCCCCCCCCCCNCc1ccc(O)c(OC)c1	95% (active)	97% (active)	97.3% (active)	97% (active)	98% (active)	97.4% (active)	99% (active)	97% (active)	44.1%	93% (active)	97% (active)	95.7% (active)	96% (active)	97% (active)	97.8% (active)	98% (active)	97% (active)	97.5% (active)
COc1cccc(OC)c1C(=O)/C=C/c1ccccc1	-3%	62%	66.7%	-1%	66%	45%	1%	62%	69.9%	-7%	47%	55.4%	-5%	70% (active)	50.9%	1%	71% (active)	79.1% (active)
OC(C1CCCC1=N/N=C1/CCCC1C(O)(C(F)(F)Cl)C(F)(F)Cl)(C(F)(F)Cl)C(F)(F)Cl (configuration not stated)	-2%	22%	86.3% (active)	-2%	25%	89.3% (active)	-4%	7%	90.9% (active)	1%	26%	88.8% (active)	0%	11%	91.8% (active)	-3%	33%	92% (active)
O=C1C(Cl)=C(N2CCN(c3ccccn3)CC2)C(=O)c2ncccc21	40%	94% (active)	85.3% (active)	21%	98% (active)	88.8% (active)	23%	97% (active)	91% (active)	10%	96% (active)	89.4% (active)	50%	98% (active)	88.6% (active)	34%	97% (active)	89.1% (active)
Nc1nc(-c2ccccn2)cc2cc(Cl)ccc12	93% (active)	99% (active)	3.15%	92% (active)	100% (active)	-5.45%	95% (active)	99% (active)	7.55%	88% (active)	98% (active)	-1.4%	92% (active)	99% (active)	8.05%	94% (active)	98% (active)	13.9%
CN1C(=O)C(Cl)(C(Cl)(Cl)S(=O)(=O)O)C(=O)c2ccccc21 (configuration not stated)	-3%	95% (active)	42%	1%	99% (active)	18.3%	1%	98% (active)	-8.1%	3%	96% (active)	34.5%	0%	97% (active)	4.2%	-1%	97% (active)	27.5%
N=C(N)c1ccc(Nc2ccc(C(=N)N)cc2)cc1	20%	5%	91.2% (active)	30%	-7%	86.3% (active)	19%	9%	90% (active)	1%	14%	72.2% (active)	21%	56%	97.8% (active)	14%	39%	91% (active)
CC(=O)NCC1OC2COC(c3ccccc3)OC2C(NC(=O)c2ccccc2)C1OC(=O)c1ccccc1 (configuration not stated)	15%	10%	22.4%	15%	10%	11.8%	-11%	-13%	2.3%	6%	-15%	6.7%	8%	5%	7.55%	15%	9%	91.3% (active)
Cc1cc(Cl)c2c(c1)C(=O)/C(=C/c1ccc(Cl)cc1)O2	5%	99% (active)	88.3% (active)	18%	99% (active)	90% (active)	-17%	99% (active)	84.1% (active)	26%	99% (active)	89.2% (active)	-22%	98% (active)	88.7% (active)	13%	99% (active)	85.3% (active)
COc1ccc2c(Cc3ccc(O)cc3)cncc2c1O	-1%	6%	8.65%	-8%	26%	51.5%	-3%	16%	-7.15%	5%	4%	91.8% (active)	-5%	-4%	71.5% (active)	6%	27%	97.6% (active)
O=[N+]([O-])/C(C(Cl)=C(Cl)Cl)=C(/Nc1ccccc1)SCc1ccccc1	32%	100% (active)	12.3%	32%	100% (active)	26.1%	13%	99% (active)	18.9%	21%	97% (active)	14.6%	28%	94% (active)	43.4%	38%	100% (active)	50.6%
c1ccc(N=C2SC3=NCCN3C2=Nc2ccccc2)cc1	43%	87% (active)	50%	7%	86% (active)	74.5% (active)	17%	86% (active)	72% (active)	31%	66%	46.6%	-11%	97% (active)	70.2% (active)	13%	78% (active)	61.9%
